Laboratory results as given in PubChem BioAssay AID651640 (Broad Institute, 2012).
In all, about 350,000 compounds went through this assay and about 6,000 (1.7%) were called active. Not shown: some 5% with an inconclusive outcome. Cut-off read from the data, not from the text of the source: active = CPE inhibition above about 20% (passing the limit was not always enough); inconclusive = no clear call, values can overlap the other calls; tested in BHK-21 cells. The full list was thinned out, with actives kept by preference.

assay: inhibitors of DENV2 cytopathic effect, primary screen, cell-based, plate reader, single concentration (AID 651640); details: DENV2-infected cells, cytopathic effect rescue, at 9.99 µM, hits give high values;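 note: 0% = median of neutral control wells and 100% = median of positive control wells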

CPE inhibition, active:
Cc1ccccc1C1=NC(C(F)(F)F)(C(F)(F)F)c2c(n(-c3ccc(F)cc3)c(=O)[nH]c2=O)N1 22.3%
COc1ccc2c3c([nH]c2c1)[C@H](CO)N(Cc1ccccc1Cl)CC31CN(C(=O)C2CC2)C1 53.5%
O=C(NC1Cc2ccccc2C1)[C@H]1[C@H](CO)[C@H]2Cn3c(ccc(C4=CCCCC4)c3=O)[C@H]2N1CC1CC1 39.5%
COc1ccc(S(=O)(=O)Nc2cccc3c2O[C@H](CN(C)S(=O)(=O)c2ccc(OC)cc2)[C@@H](C)CN([C@H](C)CO)C3=O)cc1 21.2%
C[C@@H]1CCCCO[C@@H](CN(C)C(=O)Nc2ccc(C(F)(F)F)cc2)[C@H](C)CN([C@H](C)CO)C(=O)c2cc(NC(=O)C3CCCCC3)ccc2O1 22.5%
C[C@H](CO)N1C[C@H](C)[C@H](CN(C)C(=O)Nc2ccc(F)cc2)Oc2c(NC(=O)c3cnccn3)cccc2C1=O 29.3%
Cc1cccc(S(=O)(=O)N2CC[C@@H]3[C@H]2c2cc(C#Cc4ccc(F)cc4)ccc2N[C@@H]3CO)c1 65.6%
c1ccc(-c2ccc(OCCN3CCOCC3)cc2)cc1 27.1%
Cc1c(C(=O)NCCN2C(=O)S/C(=C\c3cccs3)C2=O)cccc1[N+](=O)[O-] 27%

CPE inhibition, inactive:
CC/C=C/C(=O)N1CC2(CC(c3cccc(NC(=O)CC)c3)=NO2)C[C@H]1C(N)=O (some centres not stated) -7.83%
COc1ccccc1-c1cnc2c(c1)C(=O)N([C@H](C)CO)C[C@@H](C)[C@@H](CN(C)CC1CCCC1)O2 23.1%
Cc1ccccc1-c1ccc([C@@H]2[C@@H](CO)N3CCCCN(C(=O)Nc4cccc(F)c4)C[C@H]23)cc1 -1.69%
O=C(NC1CCCCC1)C1CCCN(S(=O)(=O)c2ccc(Br)s2)C1 (configuration not stated) 2.35%
Cc1ccc(N2CC(C(=O)N3CCC4(CC3)CC(=O)c3ccccc3O4)CC2=O)cc1C (configuration not stated) -6.93%
C[C@@H]1CN([C@@H](C)CO)C(=O)c2cccc(NC(=O)c3ccc(-c4nccs4)cc3)c2O[C@H]1CN(C)Cc1ccc(Cl)c(Cl)c1 -8.98%
COC(=O)C[C@@H]1CC[C@@H]2[C@H](COc3ccc(NS(=O)(=O)c4ccccc4F)cc3C(=O)N2C)O1 1.86%
Cc1c(C)n2c(SCC(=O)N3CCCC3)nnc2[nH]c1=O 13.9%
Cc1noc(C)c1NC(=O)Nc1cccc2c1O[C@H](CN(C)S(C)(=O)=O)[C@H](C)CN([C@H](C)CO)C2=O 6.73%
COc1ccc(NC(=O)Nc2ccc3c(c2)C(=O)N([C@@H](C)CO)C[C@H](C)[C@H](CN(C)S(=O)(=O)c2ccccc2)OCCCC[C@@H](C)O3)cc1 0.841%
C[C@@H]1CN([C@@H](C)CO)C(=O)c2cc(NC(=O)C3CCCCC3)ccc2O[C@@H](C)CCCCO[C@@H]1CN(C)C(=O)Nc1ccccc1 -1.11%
O=C(C[C@H]1C[C@@H]2c3cc(NC(=O)c4ccc5c(c4)OCO5)ccc3O[C@@H]2[C@@H](CO)O1)NCCN1CCCCC1 -1.97%
CN1c2ccc(Br)cc2[C@H]2[C@H](CCN2S(=O)(=O)c2ccc(F)cc2)[C@@H]1CO 0.0605%
CCNC[C@@H]1[C@@H](c2ccccc2)[C@@H](CO)N1C(=O)Cc1ccccn1 -0.972%
CC(=O)N1CC2(C1)[C@H](c1ccccc1)[C@@H](CO)N2C(=O)Cc1ccccc1 4.56%
C[C@@H]1CN([C@@H](C)CO)C(=O)Cc2cc(NC(=O)CCCCCC(=O)Nc3ccccc3N)ccc2O[C@H]1CN(C)C(=O)Nc1ccc(C(F)(F)F)cc1 0.365%
C[C@@H]1CN([C@@H](C)CO)S(=O)(=O)c2ccc(C#CCC3CCCC3)cc2O[C@@H]1CN(C)C -3.23%
C=CC[C@]1(C(=O)NCC(O)CO)N=C(c2ccc(OCCCO)cc2)O[C@H]1c1ccccc1 (some centres not stated) 1.79%
O=C(c1ccc(F)cc1)N1CC(=O)N2[C@H](CO)[C@H](c3ccc(-c4ccccc4F)cc3)[C@@H]2C1 7.8%
O=C(C[C@H]1C=C[C@@H](NC(=O)Nc2cc(F)ccc2F)[C@@H](CO)O1)NCc1ccc2c(c1)OCO2 3.1%
CC(C)(C)[S@](=O)N1Cc2cc(C(=O)N3CCCCC3)nc(-c3cccc(-c4ccccc4F)c3)c2[C@@H]1CCO 1.74%
COc1ccccc1C(=O)Nc1ccc(Nc2ccccc2)cc1 1.78%
O=C(c1ccccc1F)N1CC(=O)N2[C@H](CO)[C@H](c3ccc(-c4cccnc4)cc3)[C@H]2C1 8.17%
COc1ccc(C[C@H]2CN3C(=NC[C@H]3C)N2CCNC(=O)CCC2CCCCC2)cc1 -4.48%
C[C@H](CO)N1C[C@H](C)[C@H](CN(C)Cc2cccc(C(=O)O)c2)Oc2ncc(-c3ccccc3F)cc2C1=O 5.26%
COc1ccc2c3c([nH]c2c1)[C@H](CO)N(C(=O)NC1CCCC1)CC31CN(C(=O)Nc2cccc(F)c2)C1 9.59%
COc1ccccc1NC(=O)N[C@H]1CC[C@H](CCn2cc(-c3cccnc3)nn2)O[C@@H]1CO 7.27%
CCCNC(=O)C[C@@H]1CC[C@H]2[C@H](COc3ccc(NC(=O)c4ccc(Cl)cc4)cc3C(=O)N2C)O1 -2.04%
CC1(c2ccc(Cl)cc2)NC(=O)N(CC(=O)c2ccc3c(c2)OCO3)C1=O (configuration not stated) 14.3%
COc1ccc2c3c(n(C)c2c1)[C@@H](CO)N(C(=O)Nc1ccc(F)cc1)CC31CN(C(=O)NC(C)C)C1 -3.42%
CC(=O)N(C)C[C@@H]1Oc2ncc(C#CCc3ccccc3)cc2C(=O)N([C@H](C)CO)C[C@H]1C 13.5%
COCc1cn(CC[C@@H]2CC[C@@H](NC(=O)Cc3cccnc3)[C@@H](CO)O2)nn1 -4.68%
C/C=C/c1ccc2c(c1)O[C@@H](CN(C)S(=O)(=O)c1ccc(F)cc1)[C@@H](C)CN([C@H](C)CO)S2(=O)=O 1.09%
